A short description of the assay: qHTS drug screen for cell cycle checkpoint inhibitors in PARPi-resistant BRCA-mutant ovarian cancer cell lines. (AID 1963452). Conditions: PEO1/OlaR viability, CellTiter-Glo luminescence, 96 h; for Z-AUC: stronger effect = lower value. The text has this: Women's Malignancies Branch, Center for Cancer Research (CCR),
National Cancer Institute (NCI), National Institutes of Health (NIH), Bethesda, MD
Poly (ADP-ribose) polymerase inhibitors (PARPis) have changed the treatment paradigm in breast cancer gene (BRCA) - mutant high-grade serous ovarian carcinoma (HGSC). However, most patients eventually develop resistance to PARPis, highlighting an unmet need for improved therapeutic strategies. Using high-throughput drug screens, we identified ataxia telangiectasia and rad3-related protein/checkpoint kinase 1 (CHK1) pathway inhibitors as cytotoxic and further validated the activity of the CHK1 inhibitor (CHK1i) prexasertib in PARPi-sensitive and -resistant BRCA-mutant HGSC cells and xenograft mouse models. CHK1i monotherapy induced DNA damage, apoptosis, and tumor size reduction. We then conducted a phase 2 study (NCT02203513) of prexasertib in patients with BRCA-mutant HGSC. The treatment was well tolerated but yielded an objective response rate of 6% (1 of 17; one partial response) in patients with previous PARPi treatment. […] BRCA reversion mutation in previously PARPi-treated BRCA-mutant patients was not associated with resistance to CHK1i.
Among others, 1082 oncology drugs, both approved and investigational, were prioritized based on their status in clinical trial development. […] Drugs with average Z-AUC values less than -1.0 in all three cell lines were classified as "hits" resulting in 151 oncology drug hits. The screen also confirmed cross-resistance between olaparib and other PARPis (rucaparib, niraparib, and talazoparib) in PARPi-resistant PEO1/OlaR and PEO4.
[1] G. L. Lin, K. M. Wilson, M. Ceribelli, B. Z. Stanton, P. J. Woo, S. Kreimer, E. Y. Qin, X. Zhang, J. Lennon, S. Nagaraja, P. J. Morris, M. Quezada, S. M. Gillespie, D. Y. Duveau, A. M. Michalowski, P. Shinn, R. Guha, M. Ferrer, C. Klumpp-Thomas, S. Michael, C. McKnight, P. Minhas, Z. Itkin, E. H. Raabe, L. Chen, R. Ghanem, A. C. Geraghty, L. Ni, K. I. Andreasson, N. A. Vitanza, K. E.Warren, C. J. Thomas, M. Monje, Therapeutic strategies for diffuse midline glioma from high-throughput combination drug screening. Sci. Transl. Med. 11, (2019).
[2] T. M. Yamamoto, A. McMellen, Z. L. Watson, J. Aguilera, R. Ferguson, E. Nurmemmedov, T. Thakar, G. L. Moldovan, H. Kim, D. M. Cittelly, A. M. Joglar, E. P. Brennecke, H. Wilson, K. Behbakht, M. J. Sikora, B. G. Bitler, Activation of Wnt signaling promotes olaparib resistant ovarian cancer. Mol. Carcinog. 58, 1770 - 1782 (2019).
PROTOCOL TABLE (as described by Inglese J, Shamu CE and Guy RK. 2007)
SEQUENCE No. (e.g., 1, 2, 3, etc.); […] (e.g., Cells, Incubation, Reagent, etc.); VALUE; DESCRIPTION.
1; Compounds; 20nL; 1536-well white tissue culture-treated plates.
2; Cells; 5 uL; PEO1, PEO4, and PEO1/OlaR cells at 600 cells per well.
3; Incubation; 96 hr; 37C, 95% humidity, 5% CO2.
4; Reagent; 3 uL; CellTiter-Glo (Promega).
5; Incubation; 15 min; room temperature.
6; Detection; Luminescence, PHERAstar (BMG Labtech) plate reader.
NOTES (numbers refer to Sequence numbers above)
1. MIPE 5.0 compounds were acoustically dispensed by Echo Acoustic Liquid Handler (Beckman Coulter Life Sciences). Each compound was plated at an 11-point concentration range with 1:3 dilution. Bortezomib, a proteasome inhibitor (final concentration, 20 uM), was used as a positive.
2. PEO1, PEO4, and PEO1/OlaR were trypsinized and dispensed in 5 uLof growth medium using a Multidrop Combi dispenser at a density of 600 cells per well to allow compounds to be present during the exponential growth phase.
3. Plates were incubated for 96 hours at standard incubator conditions and covered by a stainless steel gasketed lid to prevent evaporation.
4. Three microliters of CellTiter-Glo (Promega) were added to each well.
5. Plates were incubated at room temperature for 15 min with a stainless-steel lid in place.
6. Luminescence readings were taken using PHERAstar (BMG Labtech). […]
(In general: Quantitative high-throughput screening tests each substance at several concentrations.)

The mark [1] stands for this setting: measured here: PEO1 parental Z-AUC.

Each structure is given as a SMILES string. Activity calls are given as the source filed them. Calls follow the shape of the full dose curve.
Potency is read from the fitted curve at half-maximal effect.

Take `COc1ccc(S(=O)(=O)N(C(C)=O)c2ccccc2/C=C/c2cc[n+]([O-])cc2)cc1`: the Potency was 1.1 µM (active). Also, the Z-AUC under setting [1] was -1.34. Also, the Z-AUC (measured here: PEO4 Z-AUC) is -1.39.

In the case of `CO[C@H]1/C=C/O[C@@]2(C)Oc3c(C)c(O)c4c(O)c(c(/C=N/N5CCN(C)CC5)c(O)c4c3C2=O)NC(=O)/C(C)=C\C=C\[C@H](C)[C@H](O)[C@@H](C)[C@@H](O)[C@@H](C)[C@H](OC(C)=O)[C@@H]1C`, the Z-AUC was 1.24 (inactive). In addition, the Z-AUC under setting [1] was determined as 1.13. In addition, the Z-AUC (measured here: PEO4 Z-AUC) came out at 1.29.

Regarding `CC(=O)O/N=C1/C(c2c(O)[nH]c3cc(Br)ccc23)=Nc2ccccc21`, the Z-AUC is -1.48 (inactive). For the same compound, the Z-AUC under setting [1] amounted to 0.461. Moreover, for the setting “measured here: PEO4 Z-AUC”, the Z-AUC is -0.699.

For `CC1=C(c2ccc(O)cc2)[C@H](c2ccc(OCCN3CCCCC3)cc2)Oc2cc(O)ccc21`, the Z-AUC is 0.716 (inactive). Further, the Z-AUC under setting [1] amounted to 0.402. Also, the Z-AUC (measured here: PEO4 Z-AUC) was -0.752.

Regarding `COc1ccc(S(=O)(=O)N2CCc3cccc(-c4ccncc4)c32)cc1`, the Z-AUC is -1.73 (inactive). For the same compound, the Z-AUC under setting [1] was -1.49. Moreover, the Z-AUC (measured here: PEO4 Z-AUC) was -1.55.

With `Cc1cc2c(F)c(Oc3ncnn4cc(OC[C@@H](C)OC(=O)[C@H](C)N)c(C)c34)ccc2[nH]1`, the Z-AUC is 1.46 (inactive). Further, the Z-AUC under setting [1] came out at 0.526. Further, for the setting “measured here: PEO4 Z-AUC”, the Z-AUC is 0.822.

In the case of `COc1ncc(Nc2ncc(C(C)N3CCN(S(C)(=O)=O)CC3)cc2-c2nc(C)nc(N)n2)cc1F` (configuration not stated), the Z-AUC was 0.314 (inactive). Further, the Z-AUC under setting [1] came to 0.577. Besides, the Z-AUC (measured here: PEO4 Z-AUC) stood at 0.144.

`CC[C@H](NC(=O)[C@H](C)NC)C(=O)N1C[C@@H](O)C[C@H]1Cc1c(-c2[nH]c3cc(F)ccc3c2C[C@@H]2C[C@H](O)CN2C(=O)[C@H](CC)NC(=O)[C@H](C)NC)[nH]c2cc(F)ccc12`: the Z-AUC is 1.52 (inactive). Moreover, the Z-AUC under setting [1] was 1.38. Where the note is “measured here: PEO4 Z-AUC”, the Z-AUC came out at 0.68.

`CCN1C(=O)N2Cc3cc(OC)cc(OC)c3[C@@H](C)C=C2C12CCN(Cc1cc(C)cc(C)c1)CC2`: the Z-AUC was -1 (inactive). Further, the Z-AUC under setting [1] was -1.06. The Z-AUC (measured here: PEO4 Z-AUC) was -1.16.

Consider `Cn1cc(C2=C(c3cn(C)c4cc([N+](=O)[O-])ccc34)C(=O)NC2=O)c2ccccc21`, for which the Z-AUC is -0.69 (inactive). Also, under setting [1], the Z-AUC was -0.95. The Z-AUC (measured here: PEO4 Z-AUC) was -1.21.

Regarding `[O-][n+]1cccc(-c2nc3c(Cl)cccc3cc2[C@@H](Nc2ncnc3cccnc23)C(F)(F)F)c1`, the Z-AUC was -0.846 (inactive). For the same compound, under setting [1], the Z-AUC came out at 0.42. The Z-AUC (measured here: PEO4 Z-AUC) is 0.695.

For the compound `CCn1c(N)c(C(=O)NC)c(=O)c2ccc(C#C[C@@](C)(O)COC)nc21`, the Z-AUC is -0.226 (inactive). Moreover, the Z-AUC under setting [1] is -0.662. For the same compound, for the setting “measured here: PEO4 Z-AUC”, the Z-AUC is 0.0317.

Regarding `CCCS(=O)(=O)c1nc(NC2CC2)cc(-c2ccc3c(ccn3C3CC(C)(C)NC(C)(C)C3)c2)n1`, the Z-AUC is -1.38 (inactive). The Z-AUC under setting [1] was -1.22. Moreover, the Z-AUC (measured here: PEO4 Z-AUC) is -1.57.

`CCOC(=O)CCNc1cc(N2CCc3ccccc3CC2)nc(-c2ccccn2)n1`: the Z-AUC is 0.71 (inactive). For the same compound, the Z-AUC under setting [1] stood at 0.271. For the same compound, under “measured here: PEO4 Z-AUC”, the Z-AUC was -0.212.
